According to PubChem BioAssay (NCATS):
Records with an inconclusive call do not appear. Entries that show only a call come without a potency. Active and inactive are the calls of the source. Calls follow the shape of the dose curve; as a rule, active = well fitted curve in the direction sought with a large enough effect; inconclusive = small, poorly fitted or top-dose-only effect, or another doubt; inactive = no such curve, though single readings can be large; an effect the other way counts as inactive or inconclusive.

Assays:
[1] = qHTS assay to identify small molecule inhibitors of chordoma cells - UCH-1 (AID 1259355); also: nearly all actives have a fitted effect of over 55% in size; as to potency: series mostly up to about 46 µM
How it was run: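 A 48hr growth-inhibition format: each drug tested at 15 concentrations together with added auranofin, camptothecin, doxorubicin, rubitecan and topotecan, with cell viability quantified as CellTiter-Glo luminescence.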

[2] = qHTS assay to identify small molecule inhibitors of chordoma cells - UCH-2 (AID 1259356)
Potency is read from the fitted curve at half-maximal effect.

| SMILES | Potency [1] | Potency [2] |
| --- | --- | --- |
| Clc1ccc(C2(Cn3cncn3)OCCO2)c(Cl)c1 | inactive | inactive |
| C#CC(C)(O)CC (stereo not given) | inactive | inactive |
| O=C(CCl)c1ccc(Oc2ccc(C(=O)CCl)cc2)cc1 | inactive | inactive |
| c1csc(C2(N3CCCCC3)CCCCC2)c1 | inactive | inactive |
| O=C/C=C/c1ccccc1 | inactive | inactive |
| CC(N)Cc1ccc(O)cc1 (stereo not given) | inactive | inactive |
| CC[C@H]1[C@@H]2C[C@H]3[C@@H]4N(C)c5ccccc5[C@]45C[C@@H](C2[C@H]5O)N3[C@@H]1O (stereo not given in full) | inactive | inactive |
| C=CCN1CC[C@]23c4c5ccc(O)c4O[C@H]2[C@@H](O)C=C[C@H]3[C@H]1C5 | inactive | inactive |
| C=C[C@H]1CN2CC[C@H]1C[C@H]2[C@H](OC(=O)OCC)c1ccnc2ccc(OC)cc12 | inactive | inactive |
| CCC(=O)O[C@]1(c2ccccc2)CCN(C)C[C@H]1C | inactive | inactive |
| [O]=[Cd] | inactive | inactive |
| OC[C@@H](O)[C@H]1O[C@@H]2O[C@@H](C(Cl)(Cl)Cl)O[C@@H]2[C@H]1O | inactive | inactive |
| ClC(Cl)(Cl)Cl | inactive | inactive |
| CCC1(CC)C(=O)NC(=O)N(C)C1=O | inactive | inactive |
| OC[C@@H](O)[C@H]1O[C@@H]2O[C@H](C(Cl)(Cl)Cl)O[C@@H]2[C@H]1O | inactive | inactive |
| CC(=O)OCC(=O)[C@H]1CC[C@H]2[C@@H]3CC[C@H]4C[C@H](O)CC[C@]4(C)[C@H]3C(=O)C[C@]12C | inactive | inactive |
| Oc1cc(Cl)c(Cl)cc1Cl | inactive | inactive |
| COc1cc2c(cc1OC)[C@@]13CCN4CC5=CCO[C@H]6CC(=O)N2[C@H]1[C@H]6[C@H]5C[C@H]43 | inactive | inactive |
| C[C@]12CC[C@H](O)C[C@H]1CC[C@@H]1[C@@H]2CC[C@]2(C)[C@@H](c3ccc(=O)oc3)C[C@H]3O[C@]132 | 6.31 µM [with auranofin plus four topoisomerase inhibitors] (active) | 6.51 µM (active) |
| [S]=[Sb](=[S])[S][Sb](=[S])=[S] | inactive | inactive |
| C[C@]12CC[C@H]3[C@@H](CCC4=C(O)C(=O)CC[C@@H]43)[C@@H]1CC[C@@H]2OC(=O)CCC1CCCC1 | inactive | inactive |
| CCCC(=O)OC(C(Cl)(Cl)Cl)P(=O)(OC)OC (stereo not given) | inactive | inactive |
| O=C(OCCN1CCCCC1)C(O)(c1ccccc1)c1ccccc1 | inactive | inactive |
| CCOP(=O)(OCC)O/C(=C/Cl)c1ccc(Cl)cc1Cl | inactive | inactive |
| O=C1CN(O)C(c2ccccc2)=c2cc(Cl)ccc2=N1 | inactive | inactive |

| SMILES | Potency [1] | Potency [2] |
| --- | --- | --- |
| Clc1ccccc1Cl | inactive | inactive |
| CC(=O)O[C@H]1CC[C@H]2[C@@H]3CCC4=CC(=O)CCC4=C3C=C[C@]12C | inactive | inactive |
| O=c1[nH]c(=O)n(Cl)c(=O)n1Cl | inactive | inactive |
| C[C@@H](CO)NC(=O)[C@@H]1C=C2c3cccc4[nH]cc(c34)C[C@H]2N(C)C1 | inactive | inactive |
| C=CC[C@]1(O)CC[C@H]2[C@@H]3CCC4=CCCC[C@@H]4[C@H]3CC[C@@]21C | inactive | inactive |
| O=C1CCCCC1CN1CCCCC1 (stereo not given) | inactive | inactive |
| CN1c2ccccc2C(NCCCCCCC(=O)O)c2ccc(Cl)cc2S1(=O)=O (stereo not given) | inactive | inactive |
| Clc1ccc(Cl)cc1 | inactive | inactive |
| Cn1sc(Cl)cc1=O | inactive | inactive |
| O=C1CN=C(c2ccccc2)c2cc(Cl)ccc2N1CC1CC1 | inactive | inactive |
| CCOC(=O)/C=C(C)/C=C/C[C@@H](C)CCCC(C)C | inactive | inactive |
| O=Cc1ccco1 | inactive | inactive |
| CN(C)[C@H](Cc1ccccc1)c1ccccc1 | inactive | inactive |
| C[C@@H](Cc1ccccc1)N(C)C | inactive | inactive |
| COC([CH2][Hg])CNC(=O)c1ccccc1OCC(=O)O (stereo not given) | inactive | inactive |
| CN(C)[C@@H]1C(=O)C(C(N)=O)=C(O)[C@@]2(O)C(=O)C3=C(O)c4c(O)ccc(Cl)c4[C@@](C)(O)[C@H]3C[C@@H]12 | inactive | inactive |
| CC(C)CCC(=O)O[C@H]1CC[C@H]2[C@@H]3CCC4=CC(=O)CC[C@]4(C)[C@H]3CC[C@]12C | inactive | inactive |
| CCN(CC)CCO[C@H]1CC[C@@]2(C)C(=CC[C@@H]3[C@@H]2CC[C@]2(C)C(=O)CC[C@@H]32)C1 | inactive | inactive |
| O=C(NCNC(=O)NC1C(=O)NC(=O)N1CO)NC1C(=O)NC(=O)N1CO (stereo not given) | inactive | inactive |
| COc1ccc2c3c1O[C@H]1C(=O)CC[C@H]4[C@@H](C2)N(C)CC[C@]314 | inactive | inactive |
| CNC1(c2ccccc2Cl)CCCCC1=O (stereo not given) | inactive | inactive |
| C[C@]12C[C@H]3S[C@H]3C[C@@H]1CC[C@@H]1[C@@H]2CC[C@]2(C)[C@@H](O)CC[C@@H]12 | inactive | inactive |
| C[N+]1(C)CCCCC1COC(=O)C(O)(c1ccccc1)c1ccccc1 (stereo not given) | inactive | inactive |
| CCNC1(c2cccs2)CCCCC1=O (stereo not given) | inactive | inactive |
| c1cc2c(c(NC3=NCCN3)c1)CCCC2 | inactive | inactive |
